We go through eight compounds from ChEMBL document CHEMBL3988442, “University of Dundee, Small-Polar-MMV Screening Library” (2021).

SMILES strings stand for the structures. For some of these results: Potency and affinity values are given separately.

What all share (design): scale not given: direction of the effect not stated beside the values
Assay [1] addresses Protein translocase subunit SecA (Escherichia coli (strain K12)) (UniProt P10408). Put plainly: Assay to Identify E. coli SecA ATPase Inhibitors. In kind it is functional. Conditions: 30 µM.
Assay [2] deals with T1, Ubiquitin-activating enzyme e1, putative (Leishmania donovani (strain BPK282A1)) (UniProt E9BSI1).
T1 sequence (whole entry): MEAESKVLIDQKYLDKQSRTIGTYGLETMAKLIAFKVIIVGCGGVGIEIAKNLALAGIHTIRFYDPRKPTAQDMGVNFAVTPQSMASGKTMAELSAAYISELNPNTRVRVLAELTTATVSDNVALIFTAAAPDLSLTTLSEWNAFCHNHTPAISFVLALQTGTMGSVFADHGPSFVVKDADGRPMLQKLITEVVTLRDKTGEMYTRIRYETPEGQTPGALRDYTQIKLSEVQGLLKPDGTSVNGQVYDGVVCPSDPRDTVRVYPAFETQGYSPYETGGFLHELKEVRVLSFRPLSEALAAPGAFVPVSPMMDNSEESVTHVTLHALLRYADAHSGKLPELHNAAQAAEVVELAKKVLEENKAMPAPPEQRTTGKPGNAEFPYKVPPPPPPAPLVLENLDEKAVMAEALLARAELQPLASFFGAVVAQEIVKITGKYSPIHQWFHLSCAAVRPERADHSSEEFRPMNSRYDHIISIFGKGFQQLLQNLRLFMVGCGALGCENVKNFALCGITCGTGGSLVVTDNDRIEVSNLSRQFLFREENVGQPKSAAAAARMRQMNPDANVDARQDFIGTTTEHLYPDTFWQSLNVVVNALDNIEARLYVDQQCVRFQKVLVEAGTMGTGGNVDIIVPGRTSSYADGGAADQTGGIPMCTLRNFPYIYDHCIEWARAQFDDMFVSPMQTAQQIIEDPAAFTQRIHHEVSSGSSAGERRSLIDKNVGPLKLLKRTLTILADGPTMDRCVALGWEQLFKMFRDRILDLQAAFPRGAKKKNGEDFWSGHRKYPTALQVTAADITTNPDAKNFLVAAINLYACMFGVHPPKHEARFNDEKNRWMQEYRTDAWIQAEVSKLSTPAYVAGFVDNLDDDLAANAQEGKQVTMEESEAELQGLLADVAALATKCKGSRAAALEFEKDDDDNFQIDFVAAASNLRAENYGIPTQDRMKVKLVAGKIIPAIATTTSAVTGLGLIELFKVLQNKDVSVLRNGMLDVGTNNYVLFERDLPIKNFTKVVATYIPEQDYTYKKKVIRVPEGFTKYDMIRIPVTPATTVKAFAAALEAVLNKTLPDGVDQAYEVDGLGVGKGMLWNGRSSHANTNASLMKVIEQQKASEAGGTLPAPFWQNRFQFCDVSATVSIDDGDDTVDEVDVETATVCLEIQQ
Put plainly: Leishmania donovani Ubiquitin Activating Enzyme (LdE1). In kind it is functional. Conditions: 30 µM.

Assay [3] has as its target AMP-activated protein kinase, AMPK (Homo sapiens) (UniProt P54646+O43741+P54619+Q9UGJ0+Q9Y478+Q13131+Q9UGI9). Briefly: AMP-dependent Kinase enzyme assay. An in vitro enzyme assay that detects ADP turnover that is directly proportional to AMPK activity. This uses naive AMPK that is activated during the assay with MK-8722. In kind it is functional. The following applies: 30 µM.

Assay [4] deals with Sialic acid-binding Ig-like lectin 9 (Homo sapiens) (UniProt Q9Y336). Briefly: Hs-Siglec9 ALPHAscreen SOP 20170721. Conditions: 10 µM. (In general: Alpha assays give light when donor and acceptor beads are brought close together.)
Sequence of Sialic acid-binding Ig-like lectin 9 (Homo sapiens) (Q9Y336 whole entry): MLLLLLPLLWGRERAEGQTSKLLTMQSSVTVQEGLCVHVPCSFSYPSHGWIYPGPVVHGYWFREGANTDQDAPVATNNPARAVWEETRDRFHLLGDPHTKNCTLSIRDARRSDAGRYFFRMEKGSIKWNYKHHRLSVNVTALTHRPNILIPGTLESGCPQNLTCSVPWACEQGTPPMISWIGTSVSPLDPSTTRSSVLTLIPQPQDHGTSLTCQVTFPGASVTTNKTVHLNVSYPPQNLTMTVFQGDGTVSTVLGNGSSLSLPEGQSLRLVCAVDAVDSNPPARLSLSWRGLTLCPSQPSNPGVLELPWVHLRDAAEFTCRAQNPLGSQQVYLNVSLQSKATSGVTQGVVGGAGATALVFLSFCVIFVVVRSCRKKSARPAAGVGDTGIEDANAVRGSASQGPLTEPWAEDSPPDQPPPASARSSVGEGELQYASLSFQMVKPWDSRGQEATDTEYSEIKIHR
The next assay has as its system Trypanosoma cruzi. Briefly: Trypanosoma cruzi phosphomannomutase and mannose-1-phosphate guanylyltransferase assay. In kind it is functional. Conditions: 10 µM.
The target of assay [5] is T2, Arginase-2, mitochondrial (Homo sapiens) (UniProt P78540).
T2 sequence (whole entry): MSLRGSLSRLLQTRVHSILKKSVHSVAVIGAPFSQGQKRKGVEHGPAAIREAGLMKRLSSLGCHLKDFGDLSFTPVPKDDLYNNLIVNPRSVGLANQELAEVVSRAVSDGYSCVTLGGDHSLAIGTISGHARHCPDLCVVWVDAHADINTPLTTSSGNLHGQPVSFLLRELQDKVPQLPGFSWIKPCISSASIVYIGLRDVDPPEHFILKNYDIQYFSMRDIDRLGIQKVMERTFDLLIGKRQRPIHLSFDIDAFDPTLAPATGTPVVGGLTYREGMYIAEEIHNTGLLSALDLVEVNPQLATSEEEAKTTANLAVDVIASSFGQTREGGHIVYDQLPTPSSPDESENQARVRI
Briefly: in vitro enzyme assay to detect the production of urea directly proportional to the activity of Arginase II. Note: in the data most compounds retested in dose-response had high values. In kind it is functional. Conditions: 33.3 µM.

For assay [6], the target named is T3, Proteasome subunit beta (Trypanosoma cruzi) (UniProt O96673).
T3 sequence (whole entry): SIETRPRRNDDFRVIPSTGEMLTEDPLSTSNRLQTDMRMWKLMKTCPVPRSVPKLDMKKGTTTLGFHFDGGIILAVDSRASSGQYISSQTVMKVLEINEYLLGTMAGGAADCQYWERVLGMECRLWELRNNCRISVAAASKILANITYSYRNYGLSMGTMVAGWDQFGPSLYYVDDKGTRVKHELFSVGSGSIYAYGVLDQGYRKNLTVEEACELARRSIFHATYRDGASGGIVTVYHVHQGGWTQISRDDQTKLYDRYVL
Put plainly: Trypanosoma cruzi proteasome chymotrypsin-like activity (TcProtChymo) assay. Note: in the data most compounds retested in dose-response had high values. The following applies: 9.37 µM. In kind it is functional.

The species entered for a further assay is Homo sapiens. Briefly: To identify inhibition of the IFN signalling (Jak-Stat) pathway via expression of an eGFP reporter gene under the control of an IFN-stimulated response element (ISRE) containing MxA promoter. In kind it is functional. Conditions: 30 µM.
Assay [7] concerns the target T4, Tyrosyl-tRNA synthetase, putative (Trypanosoma cruzi (strain CL Brener)) (UniProt Q4DSP6).
T4 sequence (whole entry): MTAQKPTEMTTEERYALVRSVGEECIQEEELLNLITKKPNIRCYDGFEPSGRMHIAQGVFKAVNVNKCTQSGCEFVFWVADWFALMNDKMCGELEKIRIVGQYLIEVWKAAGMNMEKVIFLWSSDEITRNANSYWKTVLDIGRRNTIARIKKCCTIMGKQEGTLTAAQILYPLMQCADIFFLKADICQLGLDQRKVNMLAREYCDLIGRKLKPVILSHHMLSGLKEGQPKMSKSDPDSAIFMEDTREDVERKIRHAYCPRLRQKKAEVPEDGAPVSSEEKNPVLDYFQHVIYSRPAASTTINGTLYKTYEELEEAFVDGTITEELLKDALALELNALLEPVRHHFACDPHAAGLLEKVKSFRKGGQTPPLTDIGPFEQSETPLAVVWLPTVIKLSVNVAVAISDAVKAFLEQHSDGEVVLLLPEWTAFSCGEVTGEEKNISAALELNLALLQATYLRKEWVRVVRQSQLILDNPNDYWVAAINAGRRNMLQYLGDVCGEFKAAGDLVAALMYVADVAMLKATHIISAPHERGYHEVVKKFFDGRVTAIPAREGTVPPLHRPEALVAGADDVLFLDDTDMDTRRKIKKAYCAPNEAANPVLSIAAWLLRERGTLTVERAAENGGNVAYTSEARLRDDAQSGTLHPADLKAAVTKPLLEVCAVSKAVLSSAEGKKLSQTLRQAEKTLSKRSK
Put plainly: Trypanosoma cruzi tyrosyl tRNA synthetase (TcYRS) _High Tyrosine SOP. Note: in the data most compounds retested in dose-response had high values. In kind it is functional. The following applies: 30 µM.

Assay [8] has as its target T4, Tyrosyl-tRNA synthetase, putative (Trypanosoma cruzi (strain CL Brener)). Put plainly: Trypanosoma cruzi tyrosyl tRNA synthetase (TcYRS) SOP. In kind it is functional. The following applies: 30 µM.
Assay [9] has as its target Chromo domain-containing protein 1 (Saccharomyces cerevisiae (strain ATCC 204508 / S288c) (Baker's yeast)) (UniProt P32657). Put plainly: ScCHD-1 Enzyme Inhibition Assay. Note: in the data most compounds retested in dose-response had high values. In kind it is functional. The following applies: 30 µM.

Sequence of Chromo domain-containing protein 1 (Saccharomyces cerevisiae (strain ATCC 204508 / S288c) (Baker's yeast)) (P32657 whole entry, the tested form may be a part): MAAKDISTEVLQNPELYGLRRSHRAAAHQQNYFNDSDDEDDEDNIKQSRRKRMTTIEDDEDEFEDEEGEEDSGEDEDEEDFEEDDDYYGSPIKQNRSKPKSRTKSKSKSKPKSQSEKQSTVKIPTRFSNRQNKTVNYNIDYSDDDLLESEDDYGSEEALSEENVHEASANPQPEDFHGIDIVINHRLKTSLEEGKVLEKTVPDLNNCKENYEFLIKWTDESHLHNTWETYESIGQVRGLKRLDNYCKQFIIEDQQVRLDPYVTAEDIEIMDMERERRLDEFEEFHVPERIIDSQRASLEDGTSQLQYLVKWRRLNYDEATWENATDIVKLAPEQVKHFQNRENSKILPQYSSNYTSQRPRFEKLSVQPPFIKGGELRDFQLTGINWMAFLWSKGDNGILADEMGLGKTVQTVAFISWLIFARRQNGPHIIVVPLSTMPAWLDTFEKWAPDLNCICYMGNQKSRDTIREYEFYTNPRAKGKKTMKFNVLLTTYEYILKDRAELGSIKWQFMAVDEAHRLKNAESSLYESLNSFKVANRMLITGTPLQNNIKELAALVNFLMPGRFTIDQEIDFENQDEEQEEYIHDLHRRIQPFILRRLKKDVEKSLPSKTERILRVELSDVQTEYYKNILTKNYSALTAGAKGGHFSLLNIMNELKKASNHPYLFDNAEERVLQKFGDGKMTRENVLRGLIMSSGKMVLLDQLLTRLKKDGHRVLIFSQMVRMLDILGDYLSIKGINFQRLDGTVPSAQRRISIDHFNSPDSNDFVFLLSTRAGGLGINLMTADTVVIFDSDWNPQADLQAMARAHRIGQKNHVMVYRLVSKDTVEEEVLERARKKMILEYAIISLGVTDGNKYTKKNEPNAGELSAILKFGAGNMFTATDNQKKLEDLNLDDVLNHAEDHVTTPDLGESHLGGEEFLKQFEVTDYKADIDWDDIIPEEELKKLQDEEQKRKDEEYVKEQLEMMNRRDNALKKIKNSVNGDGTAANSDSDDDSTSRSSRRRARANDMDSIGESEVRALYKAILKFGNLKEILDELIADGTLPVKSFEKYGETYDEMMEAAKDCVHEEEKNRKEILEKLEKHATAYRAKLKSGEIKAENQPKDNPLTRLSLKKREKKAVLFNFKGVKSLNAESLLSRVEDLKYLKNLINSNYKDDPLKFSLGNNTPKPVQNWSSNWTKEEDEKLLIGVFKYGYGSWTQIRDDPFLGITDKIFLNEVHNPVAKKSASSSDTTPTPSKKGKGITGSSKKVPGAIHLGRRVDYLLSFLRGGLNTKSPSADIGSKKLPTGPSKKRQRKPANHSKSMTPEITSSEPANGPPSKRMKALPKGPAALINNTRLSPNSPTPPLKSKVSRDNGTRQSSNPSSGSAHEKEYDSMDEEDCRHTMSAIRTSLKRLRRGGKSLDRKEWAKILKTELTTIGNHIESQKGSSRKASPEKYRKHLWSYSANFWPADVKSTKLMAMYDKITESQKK
Sequence of Protein translocase subunit SecA (Escherichia coli (strain K12)) (P10408 whole entry): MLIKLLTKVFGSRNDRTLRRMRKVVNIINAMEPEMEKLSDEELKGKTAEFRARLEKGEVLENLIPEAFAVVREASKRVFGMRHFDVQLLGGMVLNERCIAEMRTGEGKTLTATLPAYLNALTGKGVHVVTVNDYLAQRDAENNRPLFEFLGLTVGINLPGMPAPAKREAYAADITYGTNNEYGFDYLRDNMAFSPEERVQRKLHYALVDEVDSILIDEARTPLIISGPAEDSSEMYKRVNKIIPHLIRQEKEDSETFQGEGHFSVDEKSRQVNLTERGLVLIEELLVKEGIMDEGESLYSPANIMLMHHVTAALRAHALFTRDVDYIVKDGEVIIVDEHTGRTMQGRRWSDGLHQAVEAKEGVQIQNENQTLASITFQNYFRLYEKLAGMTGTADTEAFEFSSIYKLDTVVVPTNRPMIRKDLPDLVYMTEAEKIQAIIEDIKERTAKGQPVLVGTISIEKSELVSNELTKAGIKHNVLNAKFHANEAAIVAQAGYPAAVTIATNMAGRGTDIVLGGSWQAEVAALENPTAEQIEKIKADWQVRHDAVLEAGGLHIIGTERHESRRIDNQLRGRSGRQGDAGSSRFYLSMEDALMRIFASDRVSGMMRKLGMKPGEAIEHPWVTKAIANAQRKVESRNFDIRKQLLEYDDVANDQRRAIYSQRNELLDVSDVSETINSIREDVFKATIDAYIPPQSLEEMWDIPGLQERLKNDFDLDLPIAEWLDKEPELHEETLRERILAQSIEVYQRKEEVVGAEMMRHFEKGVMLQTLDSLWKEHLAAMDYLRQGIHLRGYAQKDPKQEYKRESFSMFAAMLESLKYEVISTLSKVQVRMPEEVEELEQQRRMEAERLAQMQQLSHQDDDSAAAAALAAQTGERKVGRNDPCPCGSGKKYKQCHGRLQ

In the case of `O=C(CSc1ccncc1)N1C[C@H]2CC[C@@H]1CN(Cc1cccnc1)C2`, the Percent Effect in assay [1] was -4.31%; in [2], 16.4%; in assay [3], 10.6%; in [4], 8.46%; in the assay with Trypanosoma cruzi, 7.05%; in [5] it was 2.27%. In addition, the Percent Effect in [6] was 6.74%; in the assay listed under Homo sapiens, 9.78%; in assay [7], 5.38%; in [8], 15%; in assay [9], -4%.
`CC(C)CCN1CCNC(=O)C1CC(=O)N1CCc2sccc2C1` (stereo not drawn): the Percent Effect in assay [1] is -4.93%; in assay [2], 0%; in assay [3], 0.663%; in assay [4] it was 4.62%; in the assay with Trypanosoma cruzi, 3.44%; in assay [5], -15.2%. Besides, the Percent Effect in assay [6] was 1.17%; in the assay listed under Homo sapiens, -17.6%; in assay [7], 4.3%; in assay [8] it was 8.64%; in assay [9], 1.1%.
Turning to `CC(O)CN1CCN(C(=O)c2cnn(-c3ccccc3F)c2)CC1` (stereo not drawn), the Percent Effect is -6% in [1]; 13.3% in assay [2]; -6.53% in assay [3]; 24.2% in assay [4]; 5.75% in the assay on Trypanosoma cruzi; 15.6% in assay [5]. In addition, the Percent Effect is 9.59% in assay [6]; 10.4% in the assay listed under Homo sapiens; -0.546% in assay [7]; 8.64% in [8]; -7.25% in assay [9].
Turning to `CN(CCO)Cc1nnc(C2CCN(C(=O)C(C)(C)C)CC2)n1C`, the Percent Effect is -2.6% in assay [1]; 5.33% in assay [2]; 1.76% in [3]; -1.99% in assay [4]; -7.69% in the assay on Trypanosoma cruzi; 6.25% in [5]. In addition, the Percent Effect in assay [6] is 16.6%; in the assay listed under Homo sapiens, 2.97%; in assay [7], 0.546%; in assay [8], 3.7%; in assay [9], -6%.
In the case of `CCc1nc(C2CCCN2CC(=O)Nc2sc(C)c(C)c2C)no1` (stereo not drawn), the Percent Effect in [1] is -2.85%; in assay [2], -5.2%; in assay [3] it was 3.9%; in assay [4] it was 11.2%; in the assay on Trypanosoma cruzi, 1.69%; in assay [5], -1.42%. Besides, the Percent Effect in [6] was -8.11%; in the assay listed under Homo sapiens, 11.2%; in assay [7], 13.6%; in assay [8], 14.6%; in assay [9] it was -1.21%.
For the compound `CC(C)c1nccn1C1CCCN(C(=O)c2ccc3c(c2)OCO3)C1` (stereo not drawn), the Percent Effect in assay [1] is 1.45%; in [2] it was -2.6%; in assay [3] it was 7.64%; in assay [4] it was -5.54%; in the assay with Trypanosoma cruzi, 1.27%; in [5] it was 5.26%. Also, the Percent Effect in assay [6] is 3.96%; in the assay listed under Homo sapiens it was 9.94%; in [7], 0%; in [8], -2.35%; in assay [9], -9.35%.
Turning to `Cc1n[nH]c(C2CN(C(=O)CCc3ccco3)CCO2)n1` (stereo not drawn), the Percent Effect in [1] is -1.8%; in [2] it was 7.89%; in [3], 9.83%; in assay [4] it was -2.52%; in the assay with Trypanosoma cruzi it was 3.6%; in [5], 3.55%. Further, the Percent Effect is 21% in assay [6]; 21.1% in the assay listed under Homo sapiens; 2.13% in [7]; 7.79% in [8]; -3.66% in assay [9].
Regarding `CCN(C(=O)CS(=O)(=O)Cc1cc(Cl)c2c(c1)OCCCO2)C1CC1`, the Percent Effect in [1] is 2.17%; in assay [2], 5.06%; in assay [3], -1.41%; in assay [4] it was -13.2%; in the assay with Trypanosoma cruzi, -7.84%; in [5], 5.32%. Besides, the Percent Effect in assay [6] was 7.62%; in the assay filed under Homo sapiens, 8.01%; in assay [7], 3.45%; in assay [8], 16.5%; in assay [9], -6.8%.
